Measured values published in PubChem BioAssay AID652048 (National Center for Advancing Translational Sciences (NCATS), 2013).
Several values for one entry are separate records, joined by “and”; a condition that tells them apart may be missing. Equal values may be shown once. About 2,400 (0.59%) of roughly 410,000 compounds were called active. The full list was thinned out, with actives kept by preference. A number with no mark means an inactive call. Rule as the data show it: active = max activation above about 30%; inactive = the rest.

Target: D(3) dopamine receptor (Homo sapiens) (UniProt P35462)
Sequence (P35462 whole entry, looked up): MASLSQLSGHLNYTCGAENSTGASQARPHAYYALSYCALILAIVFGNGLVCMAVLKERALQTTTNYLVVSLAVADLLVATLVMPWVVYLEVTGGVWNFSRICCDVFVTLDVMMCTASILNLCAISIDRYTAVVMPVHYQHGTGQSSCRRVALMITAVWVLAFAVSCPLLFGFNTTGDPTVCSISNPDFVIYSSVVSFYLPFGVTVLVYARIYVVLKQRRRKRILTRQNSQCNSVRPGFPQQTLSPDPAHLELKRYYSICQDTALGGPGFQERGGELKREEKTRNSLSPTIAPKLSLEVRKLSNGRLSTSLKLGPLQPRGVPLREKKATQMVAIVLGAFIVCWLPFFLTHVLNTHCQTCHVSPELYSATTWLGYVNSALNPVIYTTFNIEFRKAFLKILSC
Test: qHTS of D3 Dopamine Receptor Agonist: qHTS; also: 0% is about no effect
Details: D3R DiscoveRx beta-arrestin cells, luminescence, 90 min; stronger effect = higher value
Description: D3 DARs represent a very important target for the treatment of several neuropsychiatric disorders. Indeed, one of the most promising therapeutic applications for the D3 DAR is in the area of addiction and related disorders. […] These findings have been observed with a number of addictive substances including cocaine, amphetamine, nicotine, and alcohol. […] Antagonism of the D3 DAR may also be therapeutic in the treatment of schizophrenia or psychosis. […] Since the D3 DAR is expressed in areas of the CNS associated with the control of mood and emotion, it has been hypothesized that selective antagonism of the D3 DAR may be effective in treating psychosis without inducing the motor side effects typically seen with D2 DAR antagonists.
This part of the project aims to discover novel agonist.
NIH Chemical Genomics Center [NCGC]
NIH Molecular Libraries Probe Centers Network [MLPCN]
Assay Submitter (PI): David Sibley, NINDS
Freshly passaged cells are plated in 1536 well white, solid bottom plates at a density of 1500 cells/well in 3microl of complete media. After an overnight incubation at 37 degrees C in 5% CO2, cells are loaded with 23nl of test compound from the compound library (as well as dopamine controls) using a 1536 pintool and incubated at 37 degrees C for 90 minutes. Two microliters of DiscoveRx reagent is then added to all cells, and they are incubated for an additional 30 - 60 minutes at room temperature. Following incubation, luminescence is measured on a ViewLux CCD-based luminometer reader using a 20 sec exposure time.

Row | SMILES | max activation
1 | COC1C(O)C(C)OC(OC2CCC3(C=O)C(CCC4C3CCC3(C)C(C5=CC(=O)OC5)CCC43O)C2)C1O (stereo not given) | 1.37%
2 | O=c1[nH]c(CN2CC=C(c3ccccc3)CC2)nc2scc(-c3cccs3)c12 | 53.9% (active)
3 | C[C@]12CC[C@H](O)C[C@H]1CC[C@@H]1C2CC[C@]2(C)[C@@H](C3=CC(=O)OC3)[C@@H](O)C[C@]12O (stereo not given in full) | 51.5% (active)
4 | O=P1(N(CCCl)CCCl)NC(OO)CCO1 (stereo not given) | 1.75%
5 | CCCCC1C(=O)NC(=O)N(C2CCCCC2)C1=O (stereo not given) | -3.28%
6 | COc1cc(C[C@H](C)N)c(OC)cc1Br | -14.5%
7 | O=S(=O)(O)C(F)(F)C(F)(F)C(F)(F)C(F)(F)F | -6.51%
8 | COC12CC[C@@]3(C[C@@H]1C(C)(O)C(C)(C)C)[C@H]1Cc4ccc(O)c5c4[C@@]3(CCN1CC1CC1)[C@H]2O5 (stereo not given in full) | 6.77%
9 | O=C1C[C@@H]2OCC=C3CN4CC[C@]56c7ccccc7N1[C@H]5[C@H]2[C@H]3C[C@H]46 (tested in a mixture with another compound) | 11.4% and 8.18%
10 | C#C[C@]1(OC(=O)CCCCCC)CC[C@H]2[C@@H]3CCC4=CC(=O)CC[C@@H]4[C@H]3CC[C@@]21C | 26.4%
